Several values for one entry are separate records, joined by “and”; a condition that tells them apart may be missing. Identical values can stand only once. About 83,000 compounds went through this panel and 20% of them were active in at least one assay; those are over-represented in the sample as a whole.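 Interpretation: 100, growth as untreated; towards 0, rising growth inhibition; 0, no net growth; 0 to -100, cell death. Compounds scoring below 10 were considered active.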 Activity calls are given as the source filed them. Where a SMILES comes first, the peptide text is derived from it. [ ]: non-standard residue; d: D form. ξ: configuration not given here. ξV = CC(C)C(N)C(=O)O
Legend:
Test in all cases: NCI-60 one-dose screen, 48 h (100 = growth as untreated, 0 = no growth, -100 = all killed)
HCT-15 colon = conditions: 10 µM
HT29 colon = conditions: 10 µM
SNB-75 CNS = conditions: 10 µM
SNB-19 CNS = conditions: 10 µM
U251 CNS = conditions: 10 µM unless noted
PC-3 prostate = conditions: 10 µM
SK-MEL-5 melanoma = conditions: 10 µM unless noted
UACC-62 melanoma = test system: UACC-62 melanoma
LOX IMVI melanoma = conditions: 10 µM unless noted
SK-MEL-28 melanoma = conditions: 10 µM
SK-MEL-2 melanoma = conditions: 10 µM
SN12C renal = conditions: 10 µM
UO-31 renal = conditions: 10 µM
TK-10 renal = test system: TK-10 renal
ACHN renal = conditions: 10 µM
CAKI-1 renal = conditions: 10 µM
CCRF-CEM leukemia = conditions: 10 µM
MOLT-4 leukemia = conditions: 10 µM
EKVX NSCLC = conditions: 10 µM
A498 renal = conditions: 10 µM

Measured: growth

CC(C)C(NC(=O)CN)C(=O)O (centres undefined) (H-Gly-[ξV]-OH)
inactive: HCT-15 colon 109% and 106% | HT29 colon 101% and 100% | SNB-75 CNS 104% and 84.7% | SNB-19 CNS 106% | U251 CNS 102% and 98.9% | PC-3 prostate 92.6% and 88.6% | SK-MEL-5 melanoma 104% and 102% | UACC-62 melanoma; 10 µM 104% and 94.5% | LOX IMVI melanoma 101% and 102% | SK-MEL-28 melanoma 109% and 107% | SK-MEL-2 melanoma 108% and 109% | SN12C renal 104% and 100% | UO-31 renal 84% | TK-10 renal; 10 µM 103% and 93.9% | ACHN renal 102% and 109% | CAKI-1 renal 96.4% and 97.1% | CCRF-CEM leukemia 91.9% and 96% | MOLT-4 leukemia 79.2% and 101%

COC(=O)C1=COC(C)C2C[n+]3ccc4c([nH]c5ccccc54)c3CC12 (centres undefined)
inactive: HT29 colon 99.4% and 81.3% | SNB-75 CNS 83.3% and 92.8% | SNB-19 CNS 101% and 90.3% | U251 CNS 101% and 88.4% | PC-3 prostate 92% and 75.7% | SK-MEL-5 melanoma 100% and 93.6% | UACC-62 melanoma; 10 µM 91.1% and 83.1% | UACC-62 melanoma; 100 µM 52.7% and 32.5% | LOX IMVI melanoma 98.9% and 98% | SK-MEL-28 melanoma 106% and 103% | SK-MEL-2 melanoma 103% and 85.1% | EKVX NSCLC 102% and 93% | SN12C renal 95.9% and 78.7% | UO-31 renal 79.1% and 73.4% | TK-10 renal; 10 µM 107% and 126% | TK-10 renal; 100 µM 110% and 56.8% | ACHN renal 99.7% and 88.9% | CAKI-1 renal 101% and 94.4% | CCRF-CEM leukemia 97.4% and 104% | MOLT-4 leukemia 98.8% and 94.3%

Cc1nc(N=C(N)N)nc2ccc3ccccc3c12
inactive: HCT-15 colon 71.8% | ACHN renal 15.1% | CAKI-1 renal 75.2% | A498 renal 32.9%
active: HT29 colon 1.55% | SNB-75 CNS -10.3% | SNB-19 CNS -11.5% | U251 CNS -17% | PC-3 prostate -19.2% | SK-MEL-5 melanoma 2.88% | UACC-62 melanoma; 10 µM -20.9% | LOX IMVI melanoma 2.45% | SK-MEL-28 melanoma -0.847% | SK-MEL-2 melanoma -19% | SN12C renal -22.6% | UO-31 renal 5.39% | TK-10 renal; 10 µM 3.86% | CCRF-CEM leukemia -25.9% | MOLT-4 leukemia -28.2%

N=S(c1ccccc1[N+](=O)[O-])c1ccccc1[N+](=O)[O-]
active: HCT-15 colon -49.6% | HT29 colon -32.7% | LOX IMVI melanoma 3.28% | UO-31 renal 5.99% | ACHN renal 2.38% | CCRF-CEM leukemia 7.69%
inactive: SNB-19 CNS 108% | U251 CNS 84.5% | PC-3 prostate 89.4% | SK-MEL-5 melanoma 50.3% | UACC-62 melanoma; 10 µM 67.9% | SK-MEL-28 melanoma 77.5% | SK-MEL-2 melanoma 89.2% | SN12C renal 84.9% | TK-10 renal; 10 µM 22.4% | CAKI-1 renal 85.5% | MOLT-4 leukemia 98.9%

O=C(/C=C/c1cccnc1)c1ccccc1
inactive: HCT-15 colon 63.2% | HT29 colon 14.1% | SNB-75 CNS 87.8% | SNB-19 CNS 82.8% | U251 CNS 37.3% | PC-3 prostate 88.1% | SK-MEL-5 melanoma 103% | UACC-62 melanoma; 10 µM 103% | LOX IMVI melanoma 27.5% | SK-MEL-28 melanoma 102% | SK-MEL-2 melanoma 94.2% | EKVX NSCLC 103% | SN12C renal 100% | UO-31 renal 84.1% | TK-10 renal; 10 µM 93.9% | ACHN renal 79.8% | A498 renal 89.7% | CCRF-CEM leukemia 41.3% | MOLT-4 leukemia 82.3%

Clc1ccc(/C=C/c2ccccn2)c(Cl)c1
inactive: HCT-15 colon 68.2% | HT29 colon 83.3% | SNB-75 CNS 61.2% | SNB-19 CNS 92.7% | U251 CNS 79.1% | PC-3 prostate 85.9% | SK-MEL-5 melanoma 81.6% | UACC-62 melanoma; 10 µM 80.6% | LOX IMVI melanoma 91.3% | SK-MEL-28 melanoma 120% | SK-MEL-2 melanoma 107% | EKVX NSCLC 58.9% | SN12C renal 94.4% | UO-31 renal 59.6% | TK-10 renal; 10 µM 98% | ACHN renal 104% | CAKI-1 renal 72.7% | MOLT-4 leukemia 79.5%

O=C(/C=C/c1ccccn1)c1ccccc1
active: HCT-15 colon -8.15% | HT29 colon -67.2% | U251 CNS -31.4% | LOX IMVI melanoma -31.2% | ACHN renal -27.1% | CCRF-CEM leukemia -12.6% | MOLT-4 leukemia 3.13%
inactive: SNB-75 CNS 66.2% | SNB-19 CNS 61.8% | PC-3 prostate 69.3% | SK-MEL-5 melanoma 74.7% | UACC-62 melanoma; 10 µM 82.4% | SK-MEL-28 melanoma 100% | SK-MEL-2 melanoma 79.3% | EKVX NSCLC 93.8% | SN12C renal 61.2% | UO-31 renal 56.5% | TK-10 renal; 10 µM 19.5%

From PubChem BioAssay (NCI)
